{
  "source": "the supplement of paper PMC8728848",
  "binders": {"B1": {"name": "SSR2 (Sclerotium rolfsii) (protein)", "chain": "MVYKITVRVYQTNPDAFFHPVEKTVWKYANGGTWSITDDQHVLTMGGSGTSGTLRFHADNGESFTATFGVHNYKRWCDIVTNLAADETGMVINQQYYSQKNREEARERQLSNYQVKNAKGRNFQIVYTEAEGNDLHANLIIG"}},
  "experiment_in_all_cases": "glycan array binding signal (z-score within array); higher = stronger binding",
  "conditions_in_all_cases": "glycan notation: IUPAC condensed, linker removed",
  "key": {"Glc(a1-4)Glc": {"target": "Glc(a1-4)Glc", "summary_of_the_method": "(§1)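 From the Consortium for Functional Glycomics database, 3228 arrays were curated, keeping only those whose protein sequence was available. Binding is given as a within-array Z-score averaged across arrays sharing a protein sequence and across linkers. Negative Z-scores can be read as non-binding.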"}, "GlcA(b1-3)Gal": {"target": "GlcA(b1-3)Gal", "summary_of_the_method": "as §1"}, "[1]": {"target": "GlcNAc(a1-3)Gal(b1-4)GlcNAc", "summary_of_the_method": "as §1"}, "[2]": {"target": "GlcNAc(a1-4)Gal(b1-4)GlcNAc(b1-3)Gal(b1-4)GlcNAc(b1-3)Gal(b1-4)GlcNAc", "summary_of_the_method": "as §1"}, "[3]": {"target": "GlcNAc(a1-6)Gal(b1-4)GlcNAc", "summary_of_the_method": "as §1"}, "[4]": {"target": "GlcNAc(b1-2)Man(a1-3)[GlcNAc(b1-2)Man(a1-6)]Man(b1-4)GlcNAc(b1-4)GlcNAc", "summary_of_the_method": "as §1"}, "[5]": {"target": "GlcNAc(b1-2)Man(a1-3)[GlcNAc(b1-4)][GlcNAc(b1-2)Man(a1-6)]Man(b1-4)GlcNAc(b1-4)[Fuc(a1-6)]GlcNAc", "summary_of_the_method": "as §1"}, "[6]": {"target": "GlcNAc(b1-2)[GlcNAc(b1-6)]Man(a1-6)[GlcNAc(b1-2)Man(a1-3)]Man(b1-4)GlcNAc(b1-4)GlcNAc", "summary_of_the_method": "as §1"}, "[7]": {"target": "GlcNAc(b1-2)[GlcNAc(b1-6)]Man(a1-6)[GlcNAc(b1-2)Man(a1-3)]Man(b1-4)GlcNAc(b1-4)[Fuc(a1-6)]GlcNAc", "summary_of_the_method": "as §1"}, "[8]": {"target": "GlcNAc(b1-3)Gal(b1-3)GalNAc", "summary_of_the_method": "as §1"}, "[9]": {"target": "GlcNAc(b1-3)Gal(b1-4)GlcNAc(b1-3)Gal(b1-4)GlcNAc", "summary_of_the_method": "as §1"}, "[10]": {"target": "GlcNAc(b1-3)Gal(b1-4)GlcNAc(b1-3)Gal(b1-4)GlcNAc(b1-3)Gal(b1-4)GlcNAc(b1-3)Gal(b1-4)GlcNAc(b1-2)[GlcNAc(b1-3)Gal(b1-4)GlcNAc(b1-3)Gal(b1-4)GlcNAc(b1-3)Gal(b1-4)GlcNAc(b1-3)Gal(b1-4)GlcNAc(b1-6)]Man(a1-6)[GlcNAc(b1-3)Gal(b1-4)GlcNAc(b1-3)Gal(b1-4)GlcNAc(b1-3)Gal(b1-4)GlcNAc(b1-3)Gal(b1-4)GlcNAc(b1-2)Man(a1-3)]Man(b1-4)GlcNAc(b1-4)[Fuc(a1-6)]GlcNAc", "summary_of_the_method": "as §1"}, "[11]": {"target": "GlcNAc(b1-3)Gal(b1-4)GlcNAc(b1-3)[GlcNAc(b1-3)Gal(b1-4)GlcNAc(b1-3)]GalNAc", "summary_of_the_method": "as §1"}, "[12]": {"target": "GlcNAc(b1-3)Gal(b1-4)GlcNAc(b1-6)[GlcNAc(b1-3)Gal(b1-3)]GalNAc", "summary_of_the_method": "as §1"}, "GlcNAc(b1-3)Man": {"target": "GlcNAc(b1-3)Man", "summary_of_the_method": "as §1"}, "[13]": {"target": "Man(a1-2)Man(a1-3)[Man(a1-6)]Man(a1-6)[Man(a1-2)Man(a1-3)]Man(b1-4)GlcNAc(b1-4)GlcNAc", "summary_of_the_method": "as §1"}, "[14]": {"target": "Man(a1-2)Man(a1-6)[Man(a1-3)]Man(a1-6)[Man(a1-2)Man(a1-2)Man(a1-3)]Man", "summary_of_the_method": "as §1"}, "[15]": {"target": "Man(a1-3)[Man(a1-6)]Man(a1-6)[Man(a1-2)Man(a1-3)]Man(b1-4)GlcNAc(b1-4)GlcNAc", "summary_of_the_method": "as §1"}, "[16]": {"target": "Neu5Ac(a2-3)Gal(b1-3)GalNAc(b1-4)[Neu5Ac(a2-3)]Gal(b1-4)Glc", "summary_of_the_method": "as §1"}, "[17]": {"target": "Neu5Ac(a2-3)Gal(b1-3)[Neu5Ac(a2-6)]GlcNAc(b1-3)[Fuc(a1-3)[Gal(b1-4)]GlcNAc(b1-6)]Gal(b1-4)Glc", "summary_of_the_method": "as §1"}, "[18]": {"target": "Neu5Ac(a2-3)Gal(b1-4)GlcNAc(b1-2)Man(a1-3)[GlcNAc(b1-4)][Neu5Ac(a2-3)Gal(b1-4)GlcNAc(b1-2)Man(a1-6)]Man(b1-4)GlcNAc(b1-4)GlcNAc", "summary_of_the_method": "as §1"}, "[19]": {"target": "Neu5Ac(a2-3)Gal(b1-4)GlcNAc(b1-3)Gal(b1-4)GlcNAc(b1-3)[Neu5Ac(a2-3)Gal(b1-4)GlcNAc(b1-3)Gal(b1-4)GlcNAc(b1-6)]GalNAc", "summary_of_the_method": "as §1"}, "[20]": {"target": "Neu5Ac(a2-3)Gal(b1-4)GlcNAc(b1-3)Gal(b1-4)GlcNAc(b1-6)[Gal(b1-3)]GalNAc", "summary_of_the_method": "as §1"}, "[21]": {"target": "Neu5Ac(a2-3)GalNAc(b1-4)GlcNAc", "summary_of_the_method": "as §1"}, "[22]": {"target": "Neu5Ac(a2-6)Gal(b1-4)GlcNAc(b1-2)Man(a1-3)Man(b1-4)GlcNAc(b1-4)GlcNAc", "summary_of_the_method": "as §1"}, "[23]": {"target": "Neu5Ac(a2-6)Gal(b1-4)GlcNAc(b1-3)Gal(b1-3)GlcNAc", "summary_of_the_method": "as §1"}, "[24]": {"target": "Neu5Ac(a2-8)Neu5Ac(a2-3)Gal(b1-3)GalNAc(b1-4)[Neu5Ac(a2-3)]Gal(b1-4)Glc", "summary_of_the_method": "as §1"}, "[25]": {"target": "Neu5Ac9Ac(a2-6)Gal(b1-4)GlcNAc", "summary_of_the_method": "as §1"}, "[26]": {"target": "Neu5Gc(a2-3)Gal(b1-4)[Fuc(a1-3)]GlcNAc", "summary_of_the_method": "as §1"}, "[27]": {"target": "Neu5Gc(a2-8)Neu5Gc(a2-6)Gal(b1-4)GlcNAc", "summary_of_the_method": "as §1"}},
  "note": "The sample as a whole holds a higher share of the strongest signals than the screen did.",
  "data": [
    {"binder": "B1", "values": [
      {"measurement": "glycan array binding signal (z-score)", "setting": "Glc(a1-4)Glc", "result": -0.262},
      {"measurement": "glycan array binding signal (z-score)", "setting": "GlcA(b1-3)Gal", "result": -0.282},
      {"measurement": "glycan array binding signal (z-score)", "setting": "[1]", "result": 3.71},
      {"measurement": "glycan array binding signal (z-score)", "setting": "[2]", "result": 6.99},
      {"measurement": "glycan array binding signal (z-score)", "setting": "[3]", "result": 0.528},
      {"measurement": "glycan array binding signal (z-score)", "setting": "[4]", "result": 6.77},
      {"measurement": "glycan array binding signal (z-score)", "setting": "[5]", "result": 2.85},
      {"measurement": "glycan array binding signal (z-score)", "setting": "[6]", "result": 4.32},
      {"measurement": "glycan array binding signal (z-score)", "setting": "[7]", "result": 4.49},
      {"measurement": "glycan array binding signal (z-score)", "setting": "[8]", "result": 3.63},
      {"measurement": "glycan array binding signal (z-score)", "setting": "[9]", "result": 0.873},
      {"measurement": "glycan array binding signal (z-score)", "setting": "[10]", "result": 1.3},
      {"measurement": "glycan array binding signal (z-score)", "setting": "[11]", "result": 0.552},
      {"measurement": "glycan array binding signal (z-score)", "setting": "[12]", "result": 1.62},
      {"measurement": "glycan array binding signal (z-score)", "setting": "GlcNAc(b1-3)Man", "result": -0.149},
      {"measurement": "glycan array binding signal (z-score)", "setting": "[13]", "result": -0.276},
      {"measurement": "glycan array binding signal (z-score)", "setting": "[14]", "result": -0.303},
      {"measurement": "glycan array binding signal (z-score)", "setting": "[15]", "result": -0.244},
      {"measurement": "glycan array binding signal (z-score)", "setting": "[16]", "result": -0.28},
      {"measurement": "glycan array binding signal (z-score)", "setting": "[17]", "result": -0.288},
      {"measurement": "glycan array binding signal (z-score)", "setting": "[18]", "result": -0.284},
      {"measurement": "glycan array binding signal (z-score)", "setting": "[19]", "result": -0.267},
      {"measurement": "glycan array binding signal (z-score)", "setting": "[20]", "result": 0.625},
      {"measurement": "glycan array binding signal (z-score)", "setting": "[21]", "result": -0.279},
      {"measurement": "glycan array binding signal (z-score)", "setting": "[22]", "result": -0.286},
      {"measurement": "glycan array binding signal (z-score)", "setting": "[23]", "result": -0.286},
      {"measurement": "glycan array binding signal (z-score)", "setting": "[24]", "result": -0.271},
      {"measurement": "glycan array binding signal (z-score)", "setting": "[25]", "result": -0.291},
      {"measurement": "glycan array binding signal (z-score)", "setting": "[26]", "result": -0.284},
      {"measurement": "glycan array binding signal (z-score)", "setting": "[27]", "result": -0.286}
    ]}
  ]
}
